Source: PubChem BioAssay (NCATS)
Results filed as inconclusive are left out. Values without a mark were called inactive. Active and inactive are the calls of the source. The call rests on the fitted dose curve; in most records, active means well fitted cell-killing curve with a large enough effect; inconclusive means small, poorly fitted or top-dose-only effect, or effect the other way; inactive means no such curve, though single readings can be large or run the other way.

Test: qHTS of pediatric cancer cell lines to identify multiple opportunities for drug repurposing: Confirmatory screen for SJ-GBM2 cells (AID 1347116);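 further: 48 hour compound exposure; nearly all actives have a fitted effect of over 60% in size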
Settings: SJ-GBM2 glioblastoma cells, viability; series mostly up to 45.9 µM; activity change, negative = cytotoxic: at the top concentration
Text: Drug repurposing or repositioning has been offered as a strategy for drug development in oncology programs. This approach has special potential for childhood cancers and other rare or orphan diseases, where the expected return on new drug development has been a disincentive to pharmaceuticals.
In this project we exploit the poly-pharmacology of drugs to discover new indications via phenotypic screening of a panel of 19 well-characterized cell lines derived from solid tumors seen in children and adolescents. The goal is to identify approved drugs with previously unrecognized anticancer properties that has the potential to reveal new mechanisms and biological processes involved in carcinogenesis or drug resistance. We employed a titration-based paradigm (quantitative high-throughput screening or qHTS), where all compounds were tested at multiple concentrations for their effect on cell viability. Concentration-response curves (CRCs) were derived directly from the primary screen, and both potency and efficacy values were used to identify compounds with robust bioactivity profiles. We screened the NIH Chemical Genomics Center (NCGC) Pharmaceutical Collection (NPC) and Mechanism Interrogation Plate (MIPE) small molecule collections of approved and investigational compounds against these cell lines; and measured metabolically active cells after 48 hours of compound treatment as a proxy for cell viability.
Assay Submitter: Nathalia J. Martinez, National Center for Advancing Translational Sciences, National Institutes of Health, Rockville, MD, USA; email: natalia.martinez@nih.gov
[1] Shen, M et al. Quantitative high-throughput phenotypic screening of pediatric cancer cell lines identifies multiple opportunities for drug repurposing. Oncotarget 2017 Dec 19;9(4):4758-4772. PMID 29435139.
The cells were obtained from University of North Carolina (UNC), Pediatric Preclinical Testing Program (PPT), and Coriell Institute (CI).
qHTS cell viability assay:
Cells were assayed in growth media at a density of 500-1,000 cells/well. Five microliters of cells were dispensed into 1,536-well, white, solid-bottom, TC-treated plates (Greiner Bio One) using a multidrop dispenser and incubated at 37 degrees C, 5% CO2, under a humidified atmosphere for 5 hours. Twenty-three nanoliters of compounds and controls (neutral control DMSO or positive control bortezomib at final concentration of 2.3 µM) were subsequently transferred by Kalypsys pintool. For primary screens, the MIPE collection was tested at 11-point dilutions (final concentrations range from 0.78 nM to 46 µM) and the NPC collection at 8-point dilutions (final concentrations range from 0.59 nM to 46 µM). Compounds tested in follow-up screens were assayed at 11-point dilutions. Cells were incubated for 48 hours, followed by addition of 3 uL of CellTiter-Glo (Promega). After a 15 min incubation at room temperature, samples were analyzed for luminescence intensity using a ViewLux High-throughput CCD imager equipped with clear filters.
Potency means the concentration at half of the fitted maximal effect.

Question: With C[C@@]12C(=O)OC(=O)[C@]1(C)C1CCC2O1 as the molecule, how does the Potency read?
Answer: Its Potency is 8.27 µM (active).

Question: With O=C(CCCN1CC=C(n2c(=O)[nH]c3ccccc32)CC1)c1ccc(F)cc1 as the molecule, how does the “activity change, negative = cytotoxic” value read?
Answer: Its value is 14.9%.

Question: Which “activity change, negative = cytotoxic” value does the source give for CCCCCCCCCCCCOCCOCCOCCOCCOCCOCCOCCOCCOCCO here?
Answer: Its value is -2.14%.

Question: For O=C(Oc1cccc2cccnc12)c1ccccc1, which “activity change, negative = cytotoxic” value is on record?
Answer: Its value is -11.8%.

Question: With COc1ccc(C(=O)c2ccccc2)c(O)c1 as the molecule, how does the “activity change, negative = cytotoxic” value read?
Answer: The value was 5.03%.

Question: With Nc1nc(Cl)nc2c1ncn2[C@@H]1O[C@H](CO)[C@@H](O)[C@@H]1F as the molecule, how does the Potency read?
Answer: Its Potency is 0.233 µM (active).

Question: For CCCCCCCCCCC[C@@H](C[C@@H]1OC(=O)[C@H]1CCCCCC)OC(=O)[C@H](CC(C)C)NC=O, which “outcome” value is on record?
Answer: Its value is “inactive”.

Question: Which Potency does the source give for CCN1/C(=C/C=C/c2sc3ccccc3[n+]2CC)Sc2ccccc21 here?
Answer: The Potency was 2.04 µM (active).

Question: For NC(N)=NN=C(/C=C/c1ccc([N+](=O)[O-])o1)/C=C/c1ccc([N+](=O)[O-])o1, which Potency is on record?
Answer: The Potency was 2.93 µM (active).

Question: For O=[N+]([O-])c1ccc(/C=N\O)o1, which Potency is on record?
Answer: The Potency was 0.928 µM (active).

Question: For CCN[C@@H]1C[C@H](N)[C@@H](OC2OC(CN)=CCC2N)[C@H](O)[C@H]1O[C@H]1OC[C@](C)(O)[C@H](NC)[C@H]1O (some centres not stated), which activity change, negative = cytotoxic is on record?
Answer: Its activity change, negative = cytotoxic is 5.75% [at 0.556 µM].

Question: With C[C@H]1O[C@@H](O[C@H]2CC[C@@]3(C)[C@H](CC[C@@H]4[C@@H]3C[C@@H](O)[C@]3(C)[C@@H](C5=CC(=O)OC5)CC[C@]43O)C2)C[C@H](O)[C@@H]1O[C@H]1C[C@H](O)[C@H](O[C@H]2C[C@H](O)[C@H](O[C@@H]3O[C@H](CO)[C@@H](O)[C@H](O)[C@H]3O)[C@@H](C)O2)[C@@H](C)O1 as the molecule, how does the Potency read?
Answer: Its Potency is 0.465 µM (active).
